# From PubChem BioAssay
# Tcruzi prolif – T. cruzi intracellular proliferation inhibitors, primary screen, cell-based, beta-gal Tulahuen parasites, NIH3T3 host, luminescence; T. cruzi beta-gal in NIH3T3, GalScreen luminescence, 90 h; inhibition, % at 8.34 µM; actives 5.9% (n = 77,000); AID 624255, 2012;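 active = mean inhibition above about 93%, with at least 55% of replicates each passing it, limit read from the data, passing the limit was not always enough; inconclusive = only one of those two conditions holds; inactive = neither condition holds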
# C diff growth – C. difficile growth inhibitors, primary screen, HTS; Clostridium difficile clinical isolate growth, OD600, 24 h; hits give low values; growth activity, negative = inhibition, % at 16 µg/mL (by protocol); actives 0.25% (n = 86,000);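 active = mean growth activity at or below -80% and every replicate also at or below -80%; inconclusive = mean at or below -80% but some replicate above -80%; inactive = mean growth activity above -80%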
# Pf Dd2 growth – P. falciparum Dd2 growth inhibitors, primary screen, SYBR Green fluorescence, single dose replicates. 72 h; hits give low values. activity change, % at 10 µM. actives 2.3% (n = 94,000). AID 1159554, 2015; in the data active = activity change below about -80%; inconclusive = no clear call, values can overlap the other calls
# Hits are given with their value; - = inactive; ? = inconclusive; . = no result given. A selection: hits, their analogues and other compounds. The true share with any hit is near 6.7%.
SMILES,Tcruzi prolif,C diff growth,Pf Dd2 growth
CN1c2ccc(-c3cccc(C#N)c3)cc2[C@H]2[C@H](CCN2S(=O)(=O)c2ccccc2)[C@@H]1CO,-,-,-
O=C(Nc1ccccc1)N1CCCCN2[C@H](CO)[C@@H](c3ccc(C#Cc4cccnc4)cc3)[C@@H]2C1,-,-,-
C[C@@H]1CN([C@H](C)CO)C(=O)c2cc(NC(=O)Nc3ccc(C(F)(F)F)cc3)ccc2O[C@@H](C)CCCCO[C@H]1CN(C)Cc1ccccc1,-,-,-87.5
COc1ccc2c3c([nH]c2c1)[C@@H](CO)N(C(=O)Nc1ccc(F)cc1)CC31CN(C(=O)Cc2ccccc2)C1,.,-,-
COc1cccc(NC(=O)N2CC(=O)N3[C@H](CO)[C@@H](c4ccc(C#CCC5CCCC5)cc4)[C@H]3C2)c1,.,-,-91
C[C@H](CO)N1C[C@H](C)[C@H](CN(C)Cc2ccc(Oc3ccccc3)cc2)Oc2ccc(NC(=O)Nc3ccc(F)cc3)cc2CC1=O,-,-,-
COc1ccc2c3c(n(C)c2c1)[C@@H](CO)N(C(=O)Nc1cccc(F)c1)CC31CN(Cc2nccs2)C1,.,-,-85.3
C/C=C/c1ccc2c(c1)O[C@H](CN(C)Cc1ccc(C(=O)O)cc1)[C@H](C)CN([C@@H](C)CO)S2(=O)=O,.,-,-
COc1cccc(C#Cc2ccc([C@@H]3[C@@H](C#N)N(C(=O)C4CC4)[C@H]3CO)cc2)c1,-,-,-
C[C@@H]1CN([C@@H](C)CO)S(=O)(=O)c2ccc(-c3cccc(C(=O)N(C)C)c3)cc2O[C@H]1CN(C)Cc1ccc2c(c1)OCO2,.,-,-82
O=C(N[C@@H]1CC[C@H](CC(=O)N2CCOCC2)O[C@H]1CO)c1cccc(F)c1,-,.,-
CCCN(C)C[C@@H]1OCCCC[C@H](C)Oc2ccc(NC(=O)Nc3ccc(C(F)(F)F)cc3)cc2C(=O)N([C@@H](C)CO)C[C@@H]1C,-,-105,-88
C[C@H]1CN([C@@H](C)CO)S(=O)(=O)c2ccc(C#CCN(C)C)cc2O[C@@H]1CN(C)Cc1ccncc1,97,-,-
CCC(=O)N1CCCCN2[C@H](CO)[C@@H](c3ccc(-c4cccnc4)cc3)[C@@H]2C1,-,-,-
C[C@@H]1CCCCO[C@@H](CN(C)C(=O)C2CCCCC2)[C@@H](C)CN([C@H](C)CO)C(=O)c2cc(N(C)C)ccc2O1,-,-,.
C[C@@H]1CN([C@H](C)CO)C(=O)c2cccc(NC(=O)Nc3ccccc3)c2O[C@@H]1CN(C)Cc1ccc(C(=O)Nc2ccccc2N)cc1,-,-,-91
C[C@@H]1CN([C@@H](C)CO)S(=O)(=O)c2ccc(-c3cccc(C(=O)N(C)C)c3)cc2O[C@@H]1CN(C)Cc1ccc2c(c1)OCO2,.,-,-
COc1ccc2c3c([nH]c2c1)[C@@H](CO)N(Cc1cc(F)ccc1F)CC31CCN(C(=O)CN(C)C)CC1,.,-,-85
COc1ccc(CN(C)C[C@@H]2OCCCC[C@H](C)Oc3ccc(NC(=O)Nc4ccc(C(F)(F)F)cc4)cc3C(=O)N([C@H](C)CO)C[C@H]2C)cc1,-,-96.4,-
COC(=O)[C@H]1[C@H](CO)[C@H]2Cn3c(ccc(C4=CCCC4)c3=O)[C@H]2N1CC1CCOCC1,-,-,.
C[C@H]1CN([C@@H](C)CO)C(=O)c2cccc(NS(=O)(=O)c3ccc(Cl)cc3)c2O[C@H]1CN(C)Cc1ccc(-c2ccccc2)cc1,-,-,-
CC(C)(O)C#Cc1ccc([C@@H]2[C@H](CO)N3CCCCN(C(=O)c4ccc(F)cc4)C[C@@H]23)cc1,-,-,-
COc1ccc(NC(=O)Nc2ccc3c(c2)C(=O)N([C@H](C)CO)C[C@H](C)[C@H](CN(C)S(=O)(=O)c2ccc(C)cc2)OCCCC[C@@H](C)O3)cc1,-,.,-88
O=C(Nc1ccc(F)cc1)N1CCCCN2[C@H](CO)[C@H](c3ccc(C#Cc4ccccc4)cc3)[C@@H]2C1,-,-,-82.6
CCC(=O)N1CCC2(CC1)CN(S(=O)(=O)c1ccccc1)[C@H](CO)c1[nH]c3cc(OC)ccc3c12,.,-,-86
SMILES,Tcruzi prolif,C diff growth,Pf Dd2 growth
COc1ccc(CN2CC3(CN(C(=O)Cc4ccccc4)C3)c3c([nH]c4cc(OC)ccc34)[C@H]2CO)cc1,.,-,-89
C/C=C/c1ccc2c(c1)O[C@H](CN(C)C(=O)NCCC)[C@@H](C)CN([C@@H](C)CO)S2(=O)=O,.,-,-
C[C@@H]1CCCCO[C@@H](CN(C)C)[C@@H](C)CN([C@@H](C)CO)C(=O)c2cc(NC(=O)Nc3cccc4ccccc34)ccc2O1,-,-,.
COc1ccc2c3c([nH]c2c1)[C@@H](CO)N(Cc1ccccn1)CC31CN(C(C)=O)C1,.,.,-
Cc1ccc(S(=O)(=O)Nc2cccc3c2O[C@@H](CN(C)Cc2ccc(C(=O)Nc4ccccc4N)cc2)[C@@H](C)CN([C@H](C)CO)C3=O)cc1,.,-,-83
CCC(=O)N1CCC2(CC1)CN(Cc1ccccn1)[C@H](CO)c1[nH]c3cc(OC)ccc3c12,.,-,-
C[C@@H]1CN([C@H](C)CO)C(=O)c2c(c3ccccc3n2C)-c2ccccc2CO[C@@H]1CN(C)C(=O)N[C@H](C)c1ccccc1,-,-,-
O=C([C@@H]1[C@@H](CO)[C@@H]2Cn3c(cccc3=O)[C@H]1N2Cc1ccccc1)N1CCCCC1,-,-,.
O=C(C[C@H]1CC[C@H]2[C@@H](COC[C@@H](O)CN2S(=O)(=O)c2cccc(Cl)c2)O1)NC1CCC1,-,-,-
C[C@@H]1CN([C@H](C)CO)C(=O)c2cccc(NS(=O)(=O)c3ccccc3)c2O[C@H]1CN(C)Cc1ccc(Oc2ccccc2)cc1,-,-,-86
COc1ccccc1C(=O)Nc1ccc2c(c1)C(=O)N(C)[C@@H]1CC[C@@H](CC(=O)NCCc3ccncc3)O[C@H]1CO2,-,-,.
C[C@H]1CN([C@@H](C)CO)C(=O)c2c(c3ccccc3n2C)-c2ccccc2CO[C@@H]1CN(C)Cc1ccc(Oc2ccccc2)cc1,.,-,-87
C[C@H]1CCCCO[C@H](CN(C)S(=O)(=O)c2ccccc2)[C@@H](C)CN([C@@H](C)CO)C(=O)c2cc(NC(=O)Cc3ccccc3)ccc2O1,.,.,-
COc1ccccc1C(=O)N1C[C@@H]2[C@H](c3ccccc31)[C@H](CO)N2CC1CCOCC1,-,-,-
